We go through 37 molecules from PubChem BioAssay (EPA / NIEHS).

“And” between values parts separate entries of the source, which are not always exact repeats. Equal values may be shown once. More than one record can exist for a structure, and the calls need not agree. The source made the active and inactive calls. Rule for the calls: active = hit-call score of the fitted dose curve at least 0.9, where 1 is the maximum; inactive = score below 0.9.

Read-out in this assay: Cyclin D1 (CCND1), CCND1 (gene 595)
Kind of assay: LTEA_HepaRG_CCND1: Life Technologies and Expression Analysis (LTEA) Assay for Cyclin D1 (CCND1) using HepaRG (AID 2283451).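 For AC50: TaqMan qRT-PCR transcript level normalised to ACTB GAPDH and POLR2A housekeeping genes.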 Conditions: mRNA level, 48 h; actives raise or lower the signal. The method, then:
LTEA_HepaRG is a cell based, multiplexed-readout assay that uses HepaRG, a human liver cell line, with measurements taken at 48 hours after chemical dosing on a 96-well plate.LTEA_HepaRG_CCND1 is one of 102 assay component(s) measured in the LTEA HepaRG cell culture assay. It is a marker of Cell proliferation, survival, death.Data from the assay component LTEA_HepaRG_CCND1 was analyzed into 1 endpoint. This assay endpoint, LTEA_HepaRG_CCND1, was analyzed with bidirectional fitting relative to DMSO as the negative control and baseline of activity. Using a type of inducible reporter, measures of mRNA induction for gain or loss-of-signal activity can be used to understand regulation of transcription factor activity. To generalize the intended target to other relatable targets, this assay endpoint is annotated to the cell cycle intended target family, where the subfamily is Cell proliferation, survival, death.
A total of 1060 chemcials from the ToxCast library were tested in eight-point concentration-response experiments. Cell culture and cytotoxicity assays were conducted at Thermo Fisher Scientific's Custom Services facility (Madison, WI). A single lot of human HepaRG cells (Thermo Fisher Scientific, Frederick, MD) was used for the cell culture experiments. 96-well format collagen type I coated plates of human HepaRG cells were prepared using established methods. Briefly, cryopreserved HepaRG cells were thawed, plated at a density of approximately 100,000 cells/well in HepaRG Thaw, Plate, and General Purpose media (HPRG770, Thermo Fisher Scientific), and incubated for 48 hours. 0.5% DMSO was selected as vehicle control to balance the requisite need of DMSO in HepaRG cultures to maintain differentiation (for example, baseline metabolism, proportions of hepatocytes vs. cholangiocytes), while enabling further hepatic receptor pathway activation (for example, PXR and CAR) in response to chemical exposure. 48 hours after plating, the culture medium was replaced with HepaRG Serum-Free Incudtion Media. Cells were exposed to each test chemical in duplicate and maintained in CO2 incubators for another 48 hours. Chemical plates were thawed to room temperature and 200x concentrations of treatment groups were prepared. 8-point conentration-reponse curves were made with the highest exposure at 100 uM, followed by half-log dilutions, all in 0.5% DMSO. Each test plate contained variouse controls, induction positive controls (1mM phenobarbital), cytotoxicity positive controls ([…] aflatoxin B1), vehicle controls (0.5% DMSO), and total lysis controls (0.5% DMSO). Cell morphology images were taken using an Essen IncuCyte FLR automated microscope, with six 96-well plates imaged in about 24 minutes. Images were captured and exported and JPEG files. Spent culture media was transfered to black-well plates for the LDH assay, and remaining media was sorted at -80 C for later use. Cells were treated with RLT buffer and frozen until shipped for gene expression analysis. Total RNA was isolated from the cell suspension in 75 uL of Buffer RLT (Qiagen, Germantown, MD 20874) by Quintiles/Expression Analysis (Durham, NC) using a custom isolation procedure. Total RNA from each plate well was transferred to a preamplification plate. Fluidigm's 96.96 Dynamic ArrayTM (Fluidigm, Amsterdam, the Netherlands) technology was used for gene expression analyses by quantitative reverse transcription polymerase chain reaction (qRT-PCR, performed by Quintiles/Expression Analysis, Durham, NC)89. Standard TaqManTM Assays (Applied Biosystems/ThermoFisher Scientific, Foster City, CA) were used to assess the expression of 93 genes selected based on their selectivity and sensitivity to important hepatic receptors known to be modulated by environmental chemicals; importance in human hepatocyte functionality; and hepatotoxicity. […]
For the molecule `CCOC1Oc2ccc(OS(C)(=O)=O)cc2C1(C)C` (stereo not given), the AC50 (as a rule, the concentration giving half of the maximal activity seen) is 76.1 µM (active).

Consider `ClC1C(Cl)C(Cl)C(Cl)C(Cl)C1Cl` (stereo not given), for which the outcome was inactive.

On to `OCCOc1ccccc1`, for which the molecule was classed as inactive.

As to `O=C(NC(=O)c1c(F)cccc1F)Nc1ccc(OC(F)(F)C(F)OC(F)(F)F)c(Cl)c1` (stereo not given), the molecule was classed as inactive.

On to `CNC(=O)Oc1cccc(N=CN(C)C)c1`, for which the molecule was called inactive.

As to `CNC(=O)/C=C(\C)OP(=O)(OC)OC`, the outcome was inactive.

With `COP(=S)(OC)Oc1ccc(SC)c(C)c1`, the outcome was inactive.

Regarding `CNC(=O)Oc1ccccc1OC(C)C`, the molecule was classed as inactive.

Turning to `CCOCN(C(=O)CCl)c1c(C)cccc1CC`, the call was inactive.

Take `Oc1ccc(Cl)cc1Cc1ccccc1`: the AC50 is 50.5 µM (active) and the outcome was inactive.

For the molecule `COc1nn(CSP(=S)(OC)OC)c(=O)s1`, the call was inactive.

Turning to `Cc1[nH]c(=O)n(C(C)(C)C)c(=O)c1Cl`, the outcome was inactive.

As to `O=C(Nc1ccccc1)Nc1cnns1`, the AC50 was 74.7 µM (active).

With `O=[N+]([O-])/N=C1\NCCN1Cc1ccc(Cl)nc1`, the molecule was called inactive.

For `CN1CSC(=S)N(C)C1`, the call was inactive.

Regarding `CCC(C)(NC(=O)c1cc(Cl)c(C)c(Cl)c1)C(=O)CCl` (stereo not given), the AC50 is 77.8 µM (active).

In the case of `Oc1cc(Cl)ccc1Oc1ccc(Cl)cc1Cl`, the AC50 was 85.2 µM (active) and the result was inactive.

Regarding `O=C(O)C(F)(F)C(F)(F)C(F)(F)C(F)(F)C(F)(F)C(F)(F)C(F)(F)F`, the molecule was called inactive.

As to `CC(C)(C)C(O)C(Oc1ccc(Cl)cc1)n1cncn1` (stereo not given), the molecule was classed as inactive.

For the molecule `O=C(O)CCCOc1ccc(Cl)cc1Cl`, the call was inactive.

`COP(=S)(OC)Oc1ccc([N+](=O)[O-])cc1`: the molecule was classed as inactive.

Consider `O=S1OCC2C(CO1)C1(Cl)C(Cl)=C(Cl)C2(Cl)C1(Cl)Cl` (stereo not given), for which the outcome was inactive.

Take `O=C(O)COc1ccc(Cl)cc1Cl`: the call was inactive.

As to `O=S(=O)(O)C(F)(F)C(F)(F)C(F)(F)C(F)(F)C(F)(F)C(F)(F)C(F)(F)C(F)(F)F`, the AC50 was 18.5 µM (active) and 22.3 µM (active) and 12.3 µM (active); the molecule was called inactive.

Take `CC(C)N(C(=O)COc1nnc(C(F)(F)F)s1)c1ccc(F)cc1`: the result was inactive.

In the case of `COP(=O)(OC)OC=C(Cl)Cl`, the call was inactive.

With `CNC(=O)CSP(=S)(OC)OC`, the result was inactive.

On to `CCCN(CCOc1c(Cl)cc(Cl)cc1Cl)C(=O)n1ccnc1`, for which the concentration at half-maximal activity (AC50) was 89.8 µM (active).

Consider `C[C@H]1[C@H](c2ccc(Cl)cc2)SC(=O)N1C(=O)NC1CCCCC1`, for which the outcome was inactive.

For `Clc1ccccc1-c1nnc(-c2ccccc2Cl)nn1`, the molecule was called inactive.

Consider `CC1(C)C(C=C(Cl)Cl)C1C(=O)OC(C#N)c1ccc(F)c(Oc2ccccc2)c1` (stereo not given), for which the outcome was inactive.

Regarding `CC(C)(C)C(O)/C(=C\c1ccc(Cl)cc1Cl)n1cncn1` (stereo not given), the AC50 was 82.5 µM (active).

For `O=[N+]([O-])c1c(Cl)c(Cl)c(Cl)c(Cl)c1Cl`, the AC50 is 50 µM (active).

`CC1(c2ccc(Oc3ccccc3)cc2)OC(=O)N(Nc2ccccc2)C1=O` (stereo not given): the call was inactive.

On to `CC[C@H](C)[C@H]1O[C@]2(C=C[C@@H]1C)C[C@@H]1C[C@@H](C/C=C(\C)[C@@H](O[C@H]3C[C@H](OC)[C@@H](O[C@H]4C[C@H](OC)[C@@H](O)[C@H](C)O4)[C@H](C)O3)[C@@H](C)/C=C/C=C3\CO[C@@H]4[C@H](O)C(C)=C[C@@H](C(=O)O1)[C@]34O)O2` (tested in a mixture with another compound), for which the result was inactive.

Take `O=C1c2ccccc2C(=O)N1SC(Cl)(Cl)Cl`: the outcome was inactive.

`CCN(CC)C(=O)SCc1ccc(Cl)cc1`: the molecule was classed as inactive.
